Screening results as filed in PubChem BioAssay.
Only some compounds are listed: those with a hit (about 2.7% of all), similar ones and a draw of the others.
KDM5B inh: Primary screen for KDM5B Histone Demethylases FDH-coupled qHTS; Lysine-specific demethylase 5B (Homo sapiens), Q9UGL1; KDM5B demethylase, FDH-coupled NADH fluorescence (FDH is formaldehyde dehydrogenase); Potency, µM (top dose mostly 57.7 µM), most hits filed as inhibitors; 2.6% of 220,000 active; AID 1347165, 2019; also: potency is read from the fitted curve at half-maximal effect; 0% is about no effect; nearly all actives have a fitted effect of over 70% in size
Target sequence (Q9UGL1 whole entry, looked up): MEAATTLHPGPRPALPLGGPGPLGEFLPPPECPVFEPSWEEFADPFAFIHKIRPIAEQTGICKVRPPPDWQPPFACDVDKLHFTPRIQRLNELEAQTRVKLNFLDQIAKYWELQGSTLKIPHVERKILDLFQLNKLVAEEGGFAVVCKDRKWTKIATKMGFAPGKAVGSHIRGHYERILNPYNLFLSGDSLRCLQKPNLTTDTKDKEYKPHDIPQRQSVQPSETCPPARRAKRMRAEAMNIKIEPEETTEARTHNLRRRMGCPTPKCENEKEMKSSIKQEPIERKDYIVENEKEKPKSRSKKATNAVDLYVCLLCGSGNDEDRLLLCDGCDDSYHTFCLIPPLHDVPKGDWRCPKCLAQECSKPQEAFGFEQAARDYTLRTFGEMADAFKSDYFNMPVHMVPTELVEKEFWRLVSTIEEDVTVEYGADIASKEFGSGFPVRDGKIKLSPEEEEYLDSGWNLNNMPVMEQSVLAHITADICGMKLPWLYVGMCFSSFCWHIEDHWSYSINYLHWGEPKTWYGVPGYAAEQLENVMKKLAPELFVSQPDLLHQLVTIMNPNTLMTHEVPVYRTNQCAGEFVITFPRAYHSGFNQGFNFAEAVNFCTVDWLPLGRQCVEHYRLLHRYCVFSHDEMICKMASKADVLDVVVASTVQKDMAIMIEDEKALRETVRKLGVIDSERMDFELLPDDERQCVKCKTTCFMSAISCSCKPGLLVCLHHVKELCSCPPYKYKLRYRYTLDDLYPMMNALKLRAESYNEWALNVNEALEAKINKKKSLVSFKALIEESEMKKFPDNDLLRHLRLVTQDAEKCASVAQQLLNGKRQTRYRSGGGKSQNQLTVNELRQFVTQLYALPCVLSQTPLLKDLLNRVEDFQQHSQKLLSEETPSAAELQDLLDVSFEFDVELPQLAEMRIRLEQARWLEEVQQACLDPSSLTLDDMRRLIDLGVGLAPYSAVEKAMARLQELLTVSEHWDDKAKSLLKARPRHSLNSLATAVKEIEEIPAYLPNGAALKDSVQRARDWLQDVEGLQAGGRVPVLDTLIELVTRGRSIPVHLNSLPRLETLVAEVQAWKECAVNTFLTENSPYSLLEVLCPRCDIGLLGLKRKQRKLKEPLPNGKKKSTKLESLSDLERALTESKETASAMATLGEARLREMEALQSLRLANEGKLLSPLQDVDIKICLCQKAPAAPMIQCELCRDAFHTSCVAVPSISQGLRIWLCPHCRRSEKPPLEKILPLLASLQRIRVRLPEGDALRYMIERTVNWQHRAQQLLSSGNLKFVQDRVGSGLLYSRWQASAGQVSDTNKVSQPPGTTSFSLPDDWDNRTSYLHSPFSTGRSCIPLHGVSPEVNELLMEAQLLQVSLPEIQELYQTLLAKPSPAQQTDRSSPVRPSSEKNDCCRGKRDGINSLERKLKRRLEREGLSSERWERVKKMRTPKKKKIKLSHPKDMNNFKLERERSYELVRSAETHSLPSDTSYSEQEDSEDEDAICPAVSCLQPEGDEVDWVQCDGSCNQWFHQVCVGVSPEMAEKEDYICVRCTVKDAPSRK
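Compound dilutions met 200 nM (final) KDM5BΔAP for 10 min at room temperature before substrate addition. The substrate mix held 12.5 µM H3K4me3 with cofactors 25 µM α-ketoglutarate and 50 µM Fe²⁺. NADH signal gain over 30 min defined activity.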
IP6K1 inh: Primary qHTS assay for small molecule inhibitors of Inositol hexaphosphate kinase 1 (IP6K1); 0.81% of 140,000 active; AID 1645851, 2021; activity change, % (series mostly up to about 58 µM); Inositol hexakisphosphate kinase 1 (Homo sapiens), Q92551; IP6K1 kinase, ADP-Glo luminescence, 2 h; hits give low values; in the data active = activity change below about -25%; also: % is scaled to controls: 0 for no effect and ±100 for the full control effect
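ADP-Glo luminescence measures ADP made by human IP6K1 during a 2 h RT reaction with ATP/IP6 (mix at 1.3 mM/130 uM); top library doses 57.5 and 19.1 uM final.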
IP6K1 conf: Confirmatory qHTS assay for small molecule inhibitors of Inositol hexaphosphate kinase 1 (IP6K1); shares compounds with IP6K1 inh; recombinant IP6K1 kinase, ADP-Glo luminescence, 2 h; Potency, µM (titrated, usually from 49 µM), without a hit: at the top dose activity change, negative = inhibition, hits mostly inhibitors; 13% of 1,200 active; also: potency is read from the fitted curve at half-maximal effect; % is scaled to controls: 0 for no effect and ±100 for the full control effect; nearly all actives have a fitted effect of over 65% in size
Active calls of the source: *; i = inactive; u = inconclusive; x = not tested or not shown. Unless noted, calls follow the shape of the dose curve; as a rule, active = well fitted inhibition curve with a large enough effect; inconclusive = small, poorly fitted or top-dose-only effect; inactive = no such curve, though single readings can be large or run the other way.

SMILES | KDM5B inh | IP6K1 inh | others
O=C(C1CCCN1c1nccc(Nc2ccccc2F)n1)N1CCC(Cc2ccccc2)CC1 (stereo unspecified) | x | 10
O=C(CCC(=O)c1ccc(Cl)cc1)OCC(=O)c1cccc([N+](=O)[O-])c1 | i | x
Cc1c(O)nc(SCC(=O)Nc2ccc(Cl)cc2Cl)n(-c2ccc(F)cc2)c1=O | i | -27* | IP6K1 conf=u
COc1ccc(CCNC(=O)C2CCN(c3nccc(Nc4ccc(C)cc4)n3)CC2)cc1 | x | -6
Cc1[nH]c2ccc(C(=O)N(Cc3ccccc3F)C3CC3)cc2c1C | i | x
Cc1ccc(NC(=O)C2=C(c3ccccc3)NC(=S)NC2c2ccc(F)cc2)cc1 (stereo unspecified) | i | x
COc1ccc(-c2cc3c(cn2)CN(CCc2ccccc2)CCN3)cc1OC | 35µM* | -2
Cn1cccc1CN1CCC2(CC1)CC(=O)N(c1ccccc1)c1ccccc1O2 | i | 3
COc1ccc(C(=O)NC2CCCN(Cc3cccc(-c4ccc(C)c(Cl)c4)c3)C2)cc1 (stereo unspecified) | x | 9
CNC(=O)Cn1nc(C(=O)N2CCC3(CC2)[C@H](O)C[C@@H]3O)cc1C | i | 9
CC1(C(=O)c2ccccc2)C(c2ccccc2)C1(C#N)C(N)=O (stereo unspecified) | i | x
Cc1nc2c(C(=O)O)cnn2c(C)c1Cc1ccccc1 | u | 8
CN(C)c1ccc(Nc2nc(N)n(C(=O)c3c(F)cccc3F)n2)cc1 | x | -51* | IP6K1 conf=10µM*
Cc1noc(-c2cccn3c(CNC(=O)Cc4cccc(F)c4)nnc23)n1 | u | 13
CNC(=O)[C@@H]1CN(C(=O)CCn2cccn2)C[C@H]1COC | i | 0
O=C(NCCc1ccc(Cl)cc1)c1nc(-c2cc(Cl)cc(Cl)c2)c2ccccn12 | u | 19
Cc1cc(C)cc(NS(=O)(=O)c2ccc3[nH]cc(C(=O)N(C)Cc4ccccc4)c(=O)c3c2)c1 | u | -26* | IP6K1 conf=-2%
O=C(NCc1ccccc1)c1cc(Sc2cccc(Cl)c2)nc2ccccc12 | i | -1
O=C(NCc1ccco1)c1ccc2c(c1)N(Cc1ccccc1)C(=O)c1ccccc1S2 | u | -28* | IP6K1 conf=u
COc1ccc(-c2nc(SCC(=O)Nc3cccc(C(F)(F)F)c3)n[nH]2)cc1 | i | x
COc1ccccc1-c1cccc(C(=O)N2CCN(C(=O)c3ccc(C)cc3)CC2)c1 | x | 4
C=CCn1c(C)cc(C(=O)CSc2nc3cc([N+](=O)[O-])ccc3o2)c1C | i | x
O=C(NC1CCCN(c2ccnc3ccnn23)C1)c1cncc(Br)c1 (stereo unspecified) | x | 8
Brc1ccc(-c2ccnc3nc(-c4cccs4)nn23)s1 | u | -3
O=C(Cc1ccc(O)cc1)N1CC(CNc2ccccc2)C2(C1)CN(c1ccccc1)C2 (stereo unspecified) | u | 12
SMILES | KDM5B inh | IP6K1 inh | others
CCSc1nc2sc3c(c2c(=O)n1-c1ccc(C)cc1)CCCC3 | u | -6
COc1ccc(C(=O)N2CCCn3cc(-c4ccccc4F)nc32)cn1 | i | 7
CC(Sc1ccc(C(F)(F)F)cn1)C(=O)Nc1ccc(F)cc1 (stereo unspecified) | i | x
CC(C)(C)CC(=O)Nc1nc2c(s1)C[C@@H]1[C@](C)(CO)[C@H](O)CC[C@@]1(C)[C@@H]2CC(=O)Nc1cccc(O)c1 | i | -14
CCOc1ccc2c(n1)CCN(C(=O)Cc1c[nH]c3ccccc13)C2 | i | -26* | IP6K1 conf=-26%
O=C(O)COCCN1CCN(C(c2ccccc2)c2ccc(Cl)cc2)CC1 (stereo unspecified) | x | 10
Cc1cc(C)c(CNC(=O)c2cc(-c3cccnc3)cc3c2OCCN3C)c(=O)[nH]1 | u | -28* | IP6K1 conf=-30%
COc1ccccc1NC(=O)c1c(NC(=O)c2ccccc2F)sc2c1CCC2 | u | 14
Cc1c(-c2ccccc2)oc2c(C(=O)OCC(=O)N3CCC(C)CC3)cccc2c1=O | i | x
Cc1ccc(OC(C)C(=O)N2CCN(c3ccccn3)CC2)cc1 (stereo unspecified) | i | x
CCN(C(=O)CSc1nc(-c2ccccc2)no1)c1cccc(C)c1 | i | -44* | IP6K1 conf=31%
CC(=O)NCC(=O)N1Cc2ccccc2CC2(CCCN(CC3CCNC3)C2)C1 (stereo unspecified) | u | 7
Cc1ccc(OCC(=O)Nc2ccc3nc(SCCOc4ccccc4)sc3c2)cc1 | i | -27* | IP6K1 conf=0%
CN(C)C(=O)C1CCCN1Cc1ccc(-c2cncnc2)cc1 (stereo unspecified) | x | -4
CC(C)C(=O)Nc1nonc1-c1ccc(Br)cc1 | i | x
CN(C(=O)CSc1nc2ccsc2c(=O)n1CCc1cccs1)c1ccccc1 | i | x
Cc1ccc2c(c1)C(c1ccc(F)cc1)N(C(=O)c1cccc(C(F)(F)F)c1)CC(=O)N2 (stereo unspecified) | i | -26* | IP6K1 conf=u
O=[S+]1([O-])c2ccccc2C(OCc2ccccc2)CN1c1c(Cl)cccc1Cl (stereo unspecified) | x | 8
C[S+](=O)([O-])NCc1nnc2n1C(C(=O)NCc1ccccc1F)CC2 (stereo unspecified) | x | -28* | IP6K1 conf=-2%
NC(=O)Cc1c[nH]c2ncc(-c3ccc(Oc4ccccc4)cc3)cc12 | u | -42* | IP6K1 conf=u
O=C(Nc1ccc(N2CCC(N3CCCCC3)CC2)c(C(=O)O)c1)c1ccccc1 | u | -37* | IP6K1 conf=u
Cc1cc(-n2c(C)nc3ccccc3c2=O)ccc1NC(=O)c1ccc(C)c([N+](=O)[O-])c1 | i | -25* | IP6K1 conf=4%
CN(C)c1ccc(C2CC(c3c(O)n(C4CCCCC4)c(=O)[nH]c3=O)=Nc3ccccc3S2)cc1 (stereo unspecified) | u | -32* | IP6K1 conf=16%
O=C(O)Cn1ccc2cc(OCc3cccc(-c4cccc(C(F)(F)F)c4)c3)cnc21 | u | -5
COc1ccc(-c2nnc(C3CCN(C(=O)c4ccccc4F)CC3)o2)cc1 | u | -29* | IP6K1 conf=u
SMILES | KDM5B inh | IP6K1 inh | others
O=C(CCc1ccccc1Br)NC1CCN(C2CC2)C1 (stereo unspecified) | i | x
O=C(O)c1cc2ccc3cccnc3c2[nH]1 | i | x
COc1ccc(Cn2c(=O)c(C(=O)NCc3ccc(Cl)cc3)nc3cccnc32)cc1 | x | 10
Cc1ccc2c(=O)cc(C(=O)NCC(c3cccs3)N3CCCCC3)oc2c1C (stereo unspecified) | i | x
Fc1ccc(Nc2nc(-c3cccc(Cl)c3)c3c(n2)-c2ccccc2OC3)c(F)c1 | u | -27* | IP6K1 conf=-7%
CC(C)CCNS(=O)(=O)c1ccc(N2CCCCS2(=O)=O)cc1 | i | -30* | IP6K1 conf=-16%
COc1cccc(-c2n[nH]c3c2CC(=O)N(CC2CCOCC2)C3)c1OC | u | 21
O=C1NC(=NC2CCCC2)C2(CCN(Cc3ccc(F)cc3)C2)N1c1cccnc1 (stereo unspecified) | i | 1
CCC(C)N1CCC(CN)C1 (stereo unspecified) | i | x
CC1=C[C@@H](CNCCN(C)C)[C@H](C(C)C)C[C@H]1Cc1nnc(-c2ccc(C)cc2)o1 | i | -13
CCc1ccc(-n2c(=O)c3c4c(sc3n(Cc3ccc(F)cc3)c2=O)CCCC4)cc1 | i | -28* | IP6K1 conf=-2%
